Rows were chosen to be rich in hits. Some 1.4% of all compounds tested hit in one or more screens of this group.
Vc quorum ag: quorum light induction in luxS cqsA deficient V. cholerae; 350,000 tested, 0.16% active; AID 588436; V. cholerae BH1578 lux reporter, luminescence, 6 h; activation, % at 18.7 µM; in the data active means activation mostly above about 9.7%, no sharp cut-off; inconclusive means no clear call, values can overlap the other calls; inactive means mostly below about 3.7%
FadD28 binding: M. tuberculosis FadD28 bisubstrate binding inhibition; FadD28 bisubstrate probe binding, fluorescence polarization; inhibition, % at 12.5 µM; 360,000 tested, 0.22% active; AID 588549; in the data active means inhibition above about 8.5%, passing the limit was not always enough; inconclusive means no clear call, values can overlap the other calls
PriA SSB inh: K. pneumoniae PriA-SSBct interaction inhibition; AlphaScreen SSBct-PriA binding, biotinylated peptide; AID 1272365; 430,000 tested, 0.6% active; inhibition, % at 33 µM; in the data active means inhibition mostly above about 37%, no sharp cut-off; inactive means mostly below about 20%;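 further: plate controls were negative control peptide for no effect and reference peptide for full effect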
PrP UTR inh: suppresses PrP 5' UTR mRNA reporter expression; cell-based PrP 5' UTR mRNA reporter, plate reader; inhibition, % (concentration not given with the values); 340,000 tested, 0.35% active; AID 488862; in the data active means inhibition above about 52%; further: 0 = median of the neutral control wells
PrPC TRFRET: cell surface PrPC inhibition, primary TR-FRET screen | TR-FRET read-out | P04156 | 370,000 tested, 0.43% active | inhibition, % at 13.8 µM; in the data active means inhibition above about 24%; further: 0% = median of the test wells and 100% = reference compound wells
An asterisk follows results filed as active; i = inactive; ? = inconclusive; · = no result given; + = active, no number.

SMILES	Vc quorum ag	FadD28 binding	PriA SSB inh	PrP UTR inh	PrPC TRFRET
CCCCn1nnnc1NCc1cccs1	0	-3	-11	-11	4
Cc1cccc(OCCOC(=O)C2CCN(S(=O)(=O)c3ccc(C)c(C)c3)CC2)c1	3	-2	47*	-11	4
CSc1sc(C(=O)O)c2c1C(=O)CC(C)(C)C2	i	-4	-11	-16	-3
COc1cccc2cc(C(=O)NCc3cccc(Oc4ccccn4)c3)oc12	·	·	6	·	·
Cc1cc(C)nc(SCc2ccc(C(=O)NN=C3CCCC3)cc2)n1	0	-10	-8	-10	2
Cn1nc(C(=O)NCCc2csc(-n3cccn3)n2)ccc1=O	·	·	-22	·	·
Cc1c([N+](=O)[O-])cc(S(=O)(=O)NCCOc2cccc(C(F)(F)F)c2)cc1[N+](=O)[O-]	·	·	39*	·	·
Cn1cccc1C=NNC(=O)c1cc2ccccc2cc1O	·	·	43*	·	·
CN1C=CC=C/C1=C(/C#N)c1nc(-c2ccccc2)cs1	·	·	99*	·	·
COc1ccc(SCCC(=O)Nc2ccc3sccc3c2)cc1	·	·	43*	·	·
COc1ccc(-c2cc(-c3nc4ccccn4c3NCc3ccccc3)ccc2OC)cc1	i	-2	-3	16	85*
N#Cc1c(N=Cc2cccs2)sc2c1CCCC2	·	·	38*	·	·
CC(=O)Nc1cccc2c1C(=O)N(c1ccc(C)cc1)C2=O	17*	-3	-20	-7	-5
CC12CCC(C(=O)Nc3ccc(OC(F)(F)F)cc3)(C(=O)C1=O)C2(C)C (stereo unspecified)	·	·	-7	·	·
COc1ccccc1-c1c(C)nn2c(NCCOCCO)cc(C)nc12	·	·	0	·	·
CCCN1CCCc2cc(CCNC(=O)c3ccccc3OC)ccc21	·	·	73*	·	·
O=[N+]([O-])c1ccccc1NCCOc1ccccc1	-3	1	39*	-141	-7
Cn1cccc1C=Nn1c(-c2ccc(C(C)(C)C)cc2)n[nH]c1=S	·	·	45	·	·
COc1ccc(-n2nnnc2SC(C)C(=O)NCC(=O)Nc2ccc(F)c(F)c2F)cc1 (stereo unspecified)	0	-4	3	-5	-2
COc1cc(/C=C2/C(=O)NN(c3cccc(Cl)c3)C2=O)cc(OC)c1O	0	11*	8	-15	9
O=C1C(Nc2ccccc2)=C(N2CCCCC2)C(=O)c2ccccc21	0	0	-16	-17	-16
COc1cc2[nH]c(=S)nc(NC3CCCCCC3)c2cc1OC	i	-4	10	-3	25*
CCOC(=O)C(C)C(C)=NNc1ccc([N+](=O)[O-])cc1[N+](=O)[O-] (stereo unspecified)	·	·	67*	·	·
O=c1ccc(-c2cccc(Br)c2)nn1Cc1ccccn1	·	·	-5	·	·
CC(ON=Cc1ccccc1OC(F)F)C(=O)Nc1cccc(S(=O)(=O)N2CCOCC2)c1 (stereo unspecified)	·	·	11	·	·
SMILES	Vc quorum ag	FadD28 binding	PriA SSB inh	PrP UTR inh	PrPC TRFRET
O=C(Nc1nc(-c2ccccn2)cs1)c1ncc(Cl)c(Cl)c1Cl	-4	-1	12	-11	2
COc1ccc(-c2cn3c(CCC(=O)Nc4nc(C)cs4)csc3n2)cc1	·	·	19	·	·
O=C(CC(NCc1ccccn1)C(=O)O)Nc1ccccc1Cl (stereo unspecified)	i	1	97*	-10	-1
O=C(NC[C@H]1CCCN1c1nc2ccccc2o1)c1ccc(-n2cccc2)cc1	·	·	29*	·	·
C#CCOc1cc(C2C3=C(COC3=O)Nc3cc4c(cc32)OCO4)ccc1OC (stereo unspecified)	·	-2	1	29	11
CCC(C)Sc1cc(-c2nc3ccc(C)cn3c2NCc2ccccc2)ccc1OC (stereo unspecified)	0	2	39*	0	11
Nn1c(-c2ccccn2)n[nH]c1=S	·	·	83*	·	·
NS(=O)(=O)c1ccc(Nc2nc(-c3ccc(O)cc3O)cs2)cc1	-5	40*	6	-15	0
O=C(CSc1nnc(-c2ccncc2)o1)c1ccc([N+](=O)[O-])cc1	·	·	-1	·	·
COc1cccc2cc(-c3nnc(NC(=O)c4ccc(N(C)C)cc4)o3)oc12	·	·	13	·	·
CCCNC(=O)C(=O)NCCc1ccc2c(c1)CCCN2CC	·	·	41	·	·
CCN1CCCc2cc(CCNC(=O)C(=O)NC(C)(C)C)ccc21	·	·	52	·	·
COC(=O)[C@@H](NC(=O)NCc1ccc(F)cc1)C(C)C	0	1	-2	-32	4
O=c1cc(-c2ccccn2)[nH]c(-c2ccccn2)c1	·	·	96*	·	·
Cc1nnc2ccc(-c3cccc(NS(=O)(=O)c4cccc(C(F)(F)F)c4)c3)nn12	·	·	-8	·	·
O=C(NCC1(c2ccc(F)cc2)CCOCC1)Nc1ccc(Cl)c(Cl)c1	·	·	-22	·	·
CCCCn1c(NCc2ccc(N(C)C)cc2)nc2ccccc21	0	-1	46	-25	4
COc1ccc(OCc2nnc3n2N=C(c2ccc(C)cc2)CS3)cc1	+	-3	-5	-19	14
CCN(CC)CCOC(=O)/C=C/c1ccccc1	0	-3	-10	-17	-2
O=[N+]([O-])c1ccc(C[n+]2cccc3ccc4cccnc4c32)cc1	i	-3	90*	-10	-37
O=C(COc1ccc(Cl)cc1Cl)Nc1ccc(S(=O)(=O)N2CCOCC2)cc1	·	·	60*	·	·
Cc1cccc(Cn2cnc3c(cnn3CCNC(=O)C3CC3)c2=O)c1	·	·	-15	·	·
CCCN1CCCc2cc(CCNC(=O)CC(C)C)ccc21	·	·	55	·	·
O=C(Nc1nnc(-c2ccc3c(c2)CCCC3)o1)c1ccccc1F	·	·	-7	·	·
O=C(Nc1ccc(-n2nncc2-c2ccco2)cc1)c1cc2ccccc2oc1=O	0	-2	46*	-30	·
O=C(NCCn1nc(-c2ccncc2)cc1C1CC1)c1nc2ccccc2s1	·	·	2	·	·
Cc1cc(=O)[nH]c(-n2nc(C)cc2C)n1	4	-1	-11	0	-3
NC(=S)N=Nc1c(O)cc(O)c2[nH]c(=O)ccc12	·	30*	1	-28	-15
Cc1nn(-c2ccccc2)c(Cl)c1C=NNc1ccc(S(=O)(=O)Nc2ccccc2C(=O)O)cc1[N+](=O)[O-]	·	·	45*	·	·

Source: PubChem BioAssay (several laboratories)
